Experimental data as given in PubChem BioAssay AID1159580 (chemical genetic matrix, 2015).
Several values for one entry are separate records, joined by “and”; a condition that tells them apart may be missing. Equal entries are not always repeated. The whole screen tested about 5,500 compounds, of which about 2,000 (36%) were called active. About 18% were inconclusive and are not listed. Cut-off read from the data, not from the text of the source: active = normalized growth mostly below about 0.91 (no sharp cut-off); inconclusive = no clear call, values can overlap the other calls; inactive = mostly above about 0.92. The list shows a part of the results.

Experiment: chemical genetic growth profiling, strain panel (AID 1159580);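 note: tested at 20 µM; growth read once vehicle control cultures reached saturation at 30 °C; 1 = growth at the plate median or of vehicle wells; lower values mean less growth of the strain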
Settings: S. cerevisiae deletion strains, growth OD

Measured: normalized growth

CC(=O)Nc1cc([As](=O)(O)O)ccc1O
inactive: locus YAL013W, strain DEP1, active compounds read low 0.996 | locus YAL021C, strain ccr4, active compounds read low 1.01 | locus YAL026C, strain drs2, active compounds read low 1.01 | locus YAL030W, strain snc1, active compounds read low 1.01 | locus YBL061C, strain skt5, active compounds read low 1 | locus YBR009C, strain hhf1, active compounds read low 1.01 | locus YBR021W, strain FUR4, active compounds read low 1.05 | locus YBR023C, strain chs3, active compounds read low 1.01 | locus YBR171W, strain sec66, active compounds read low 1.01 | locus YBR229C, strain ROT2, active compounds read low 1.01 | locus YBR231C, strain swc5, active compounds read low 1.01 | locus YBR279W, strain paf1, active compounds read low 0.999 | locus YCL011C, strain gbp2, active compounds read low 1.02 | locus YCL016C, strain dcc1, active compounds read low 0.994 | locus YCL029C, strain bik1, active compounds read low 0.981 | locus YCL061C, strain MRC1, active compounds read low 0.995 | locus YCL069W, strain vba3, active compounds read low 1.01 | locus YCR088W, strain abp1, active compounds read low 1.01 | locus YDL005C, strain med2, active compounds read low 1 | locus YDL035C, strain GPR1, active compounds read low 0.999 | locus YDL040C, strain nat1, active compounds read low 1.01 | locus YDL074C, strain BRE1, active compounds read low 0.936 | locus YDL101C, strain DUN1, active compounds read low 0.992 | locus YDL185W, strain tfp1, active compounds read low 0.945 | locus YDL192W, strain arf1, active compounds read low 0.994 | locus YDR001C, strain nth1, active compounds read low 1.02 | locus YDR069C, strain doa4, active compounds read low 1.01 | locus YDR101C, strain arx1, active compounds read low 0.936 | locus YDR137W, strain rgp1, active compounds read low 1.01 | locus YDR150W, strain NUM1, active compounds read low 0.997 | locus YDR159W, strain sac3, active compounds read low 0.988 | locus YDR162C, strain NBP2, active compounds read low 0.996 | locus YDR195W, strain ref2 0.995 | locus YDR297W, strain sur2, active compounds read low 1.01 | locus YDR318W, strain mcm21, active compounds read low 1 | locus YDR334W, strain swr1, active compounds read low 1.02 | locus YDR335W, strain msn5, active compounds read low 1.01 | locus YDR388W, active compounds read low 0.997 | locus YDR392W, strain spt3, active compounds read low 0.905 | locus YDR502C, strain sam2, active compounds read low 1.02 | locus YEL003W, strain gim4, active compounds read low 1.01 | locus YEL037C, strain rad23, active compounds read low 1.01 | locus YEL061C, strain CIN8 (second series), active compounds read low 1.02 | locus YEL061C, strain CIN8, active compounds read low 1 | locus YER015W, strain faa2, active compounds read low 0.998 | locus YER016W, strain bim1, active compounds read low 1.01 | locus YER110C, active compounds read low 0.983 | locus YER111C, strain swi4, active compounds read low 1 | locus YER155C, strain BEM2 (second series), active compounds read low 0.982 | locus YER155C, strain BEM2, active compounds read low 1.01 | locus YER167W, strain BCK2, active compounds read low 0.996 | locus YFR010W, strain ubp6, active compounds read low 1.03 | locus YGL078C, strain dbp3, active compounds read low 0.985 | locus YGL086W, strain mad1, active compounds read low 0.996 | locus YGL167C, strain pmr1, active compounds read low 1.01 | locus YGL173C, strain kem1, active compounds read low 1.01 | locus YGL227W, strain vid30, active compounds read low 1.01 | locus YGL240W, strain doc1, active compounds read low 0.978 | locus YGL248W, strain PDE1, active compounds read low 1.01 | locus YGL253W, strain hxk2, active compounds read low 1.02 | locus YGR078C, strain PAC10, active compounds read low 1 | locus YGR135W, strain pre9, active compounds read low 1.01 | locus YGR252W, strain gcn5, active compounds read low 1.11 | locus YHR013C, strain ard1, active compounds read low 0.997 | locus YHR027C, strain rpn1, active compounds read low 1.02 | locus YHR030C, strain SLT2, active compounds read low 0.981 and 1.03 | locus YHR079C, strain IRE1 (second series), active compounds read low 0.983 | locus YHR079C, strain IRE1, active compounds read low 1.01 | locus YHR094C, strain hxt1, active compounds read low 0.996 | locus YHR129C, strain ARP1, active compounds read low 0.985 | locus YHR142W, strain chs7, active compounds read low 1.03 | locus YHR200W, strain rpn10, active compounds read low 0.991 | locus YIL066C, strain RNR3, active compounds read low 0.998 | locus YIL073C, strain SPO22, active compounds read low 0.99 | locus YIL125W, strain kgd1, active compounds read low 0.985 | locus YIR030C, strain dcg1, active compounds read low 0.992 | locus YJL092W, strain hpr5, active compounds read low 1 | locus YJL095W, strain BCK1 (second series), active compounds read low 1.03 | locus YJL095W, strain BCK1, active compounds read low 1.03 and 1.02 | locus YJL115W, strain asf1, active compounds read low 1.01 | locus YJL129C, strain trk1, active compounds read low 1.01 | locus YJL134W, strain LCB3, active compounds read low 0.997 | locus YJL154C, strain vps35, active compounds read low 1.01 | locus YJL164C, strain tpk1, active compounds read low 1 | locus YJL166W, strain qcr8, active compounds read low 0.999 | locus YJL168C, strain set2, active compounds read low 0.932 | locus YJL187C, strain SWE1 (second series), active compounds read low 0.995 | locus YJL187C, strain SWE1, active compounds read low 1.04 | locus YJR043C, strain POL32, active compounds read low 0.997 | locus YJR066W, strain TOR1, active compounds read low 0.961 | locus YJR075W, strain HOC1, active compounds read low 0.983 | locus YKL009W, strain mrt4, active compounds read low 0.956 | locus YKL068W, active compounds read low 0.986 | locus YKL085W, strain MDH1 (second series), active compounds read low 0.982 | locus YKL085W, strain MDH1, active compounds read low 0.982 | locus YKL160W, strain elf1, active compounds read low 0.981 | locus YKR001C, strain vps1, active compounds read low 0.999 | locus YKR026C, strain gcn3, active compounds read low 1 | locus YKR091W, strain srl3, active compounds read low 1.01 | locus YLL001W, strain dnm1, active compounds read low 0.99 | locus YLL026W, active compounds read low 1 | locus YLL041C, strain sdh2, active compounds read low 1 | locus YLR027C, strain aat2, active compounds read low 1 | locus YLR039C, strain RIC1, active compounds read low 1.01 | locus YLR058C, strain SHM2, active compounds read low 0.994 | locus YLR102C, strain apc9, active compounds read low 0.984 | locus YLR113W, strain HOG1, active compounds read low 1.01 | locus YLR221C, strain rsa3, active compounds read low 1.02 | locus YLR258W, strain gsy2, active compounds read low 0.998 | locus YLR262C, strain YPT6 (second series), active compounds read low 0.999 | locus YLR262C, strain YPT6, active compounds read low 1.01 | locus YLR268W, strain sec22, active compounds read low 0.964 | locus YLR320W, strain mms22, active compounds read low 0.995 | locus YLR330W, strain CHS5, active compounds read low 1 | locus YLR342W, strain FKS1 (second series), active compounds read low 1.01 | locus YLR342W, strain FKS1, active compounds read low 1.01 | locus YLR357W, strain rsc2, active compounds read low 1 | locus YLR370C, strain arc18, active compounds read low 1.01 | locus YLR371W, strain rom2, active compounds read low 0.984 | locus YLR384C, strain iki3, active compounds read low 0.998 | locus YLR418C, strain cdc73, active compounds read low 0.997 | locus YML016C, strain PPZ1, active compounds read low 0.995 | locus YML032C, strain rad52, active compounds read low 1.03 | locus YML120C, strain ndi1, active compounds read low 1.01 | locus YML124C, strain tub3, active compounds read low 0.981 | locus YMR058W, strain fet3, active compounds read low 1.01 | locus YMR078C, strain ctf18, active compounds read low 0.976 | locus YMR125W, strain sto1, active compounds read low 1 | locus YMR129W, active compounds read low 1.01 | locus YMR205C, strain PFK2, active compounds read low 0.994 | locus YMR223W, strain ubp8, active compounds read low 1.01 | locus YMR231W, strain pep5, active compounds read low 0.996 | locus YMR307W, strain GAS1, active compounds read low 1.17 | locus YNL067W, strain RPL9B, active compounds read low 0.983 | locus YNL071W, strain lat1, active compounds read low 1.01 | locus YNL183C, strain NPR1, active compounds read low 0.973 | locus YNL209W, strain ssb2, active compounds read low 1.01 | locus YNL233W, strain BNI4, active compounds read low 1.01 | locus YNL248C, strain rpa49, active compounds read low 0.987 | locus YNL250W, strain rad50, active compounds read low 0.976 | locus YNL271C, strain bni1, active compounds read low 0.983 | locus YNL298W, strain CLA4, active compounds read low 1 | locus YNL307C, strain MCK1, active compounds read low 0.981 | locus YNL322C, strain KRE1 (second series), active compounds read low 0.992 | locus YNL322C, strain KRE1, active compounds read low 1 | locus YNR049C, strain mso1, active compounds read low 1.01 | locus YNR052C, strain pop2, active compounds read low 1 | locus YOL006C, strain TOP1, active compounds read low 0.999 | locus YOL012C, strain htz1 0.886 | locus YOL147C, strain pex11, active compounds read low 0.995 | locus YOR001W, strain rrp6, active compounds read low 0.989 | locus YOR061W, strain CKA2, active compounds read low 0.993 | locus YOR069W, strain VPS5, active compounds read low 0.998 | locus YOR070C, strain gyp1, active compounds read low 1 | locus YOR080W, strain dia2, active compounds read low 1 | locus YOR083W, strain WHI5, active compounds read low 0.978 | locus YOR106W, strain vam3, active compounds read low 0.99 | locus YOR136W, strain idh2, active compounds read low 0.974 | locus YOR144C, strain elg1, active compounds read low 0.992 | locus YOR184W, strain ser1, active compounds read low 0.988 | locus YOR231W, strain MKK1, active compounds read low 1 | locus YOR265W, strain rbl2, active compounds read low 0.998 | locus YOR270C, strain vph1, active compounds read low 1.05 | locus YOR290C, strain snf2, active compounds read low 0.993 | locus YOR316C, strain cot1, active compounds read low 0.985 | locus YPL051W, strain arl3, active compounds read low 1 | locus YPL078C, strain atp4, active compounds read low 0.982 | locus YPL106C, strain sse1, active compounds read low 0.985 | locus YPL240C, strain hsp82, active compounds read low 0.998 | locus YPL241C, strain CIN2, active compounds read low 1 | locus YPL256C, strain CLN2, active compounds read low 1.03 | locus YPR119W, strain clb2, active compounds read low 0.983 | locus YPR141C, strain kar3, active compounds read low 0.988 | locus YPR163C, strain tif3, active compounds read low 0.997 | locus YPR167C, strain met16, active compounds read low 0.994 | strain wtn01, active compounds read low 0.964
